Compound activity as filed in PubChem.
PINK1 expr mod = A Quantitative High throughput Screen to Identify Chemical Modulators of PINK1 Expression; PINK1 immunofluorescence, high-content cytometry, 24 h; Potency, µM (series often up to 76.6 µM), without a hit: top-dose activation (PINK1 increase), usual class: activators; actives 0.2% (n = 410,000); AID 624263, 2012; active = well fitted activation curve with a large enough effect; inconclusive = small, poorly fitted or top-dose-only effect; cell line not stated here; note: % of control where 0% means no effect; nearly all actives have a fitted effect of over 65% in size
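Compound titrations (5 concentrations, 24 h) on a stable cell line; DMSO and CCCP controls. Endpoint: fixed-cell PINK1 immunofluorescence with mitochondrial, cell and nuclear markers, scanned by microplate cytometer.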
HTT cytoprotect = qHTS Multiplex Assay to Identify Dual Action Probes in a Cell Model of Huntington: Cytoprotection (ATP). PC12 HTT-Q103 induced, cytoprotection, ATP luminescence, 40 h. Potency, µM (highest dose often 56.4 µM), inactives show cytoprotection (ATP increase), actives largely listed as activators. actives 0.14% (n = 230,000). AID 1471, 2008; note: % of control where 0% means no effect; nearly all actives have a fitted effect of over 45% in size
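Compounds were screened for protection of PC12 cells against cell death after tebufenozide induction (100 nM final) of mutant Huntingtin exon 1 (Q103) fused to GFP.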
HttQ103 aggreg = qHTS Multiplex Assay to Identify Dual Action Probes in a Cell Model of Huntington: Aggregate Formation (GFP); PC12 HttQ103-GFP aggregates, Acumen cytometry, 40 h; actives 1.1% (n = 220,000); Potency, µM (highest dose often 46.1 µM), inactives show at the top dose activity change, negative = inhibition, most hits filed as inhibitors; note: % is set by controls: 0 for no effect and ±100 for the full control effect; nearly all actives have a fitted effect of over 60% in size
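PC12 cells with ecdysone-inducible HTT exon1 Q103-GFP, induced by 100 nM tebufenozide, given compounds in a concentration series. GFP aggregates (1–25 um, 6 SD above background) counted in lysates by laser-scanning cytometry, 488 nm excitation.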
PTAP TSG101 blk = qHTS Assay for Iinhibitors of HIV-1 Budding by Blocking the Interaction of PTAP/TSG101 | AID 493005, 2010 | Fluorescence polarization, FITC-PTAP peptide / Tsg101 binding | Potency, µM (titrated, usually from 115 µM), for inactives: at the highest dose activity change, negative = inhibition, usual class: inhibitors | 340,000 tested, under 10 active; active = well fitted inhibition curve with a large enough effect in the main read-out, with a control signal flat, not every such curve was filed as active; inconclusive = small, poorly fitted or top-dose-only effect, or effect the other way, or a change in a side signal; inactive = no such curve, though single readings can be large or run the other way; note: % of control where 0% means no effect
Target sequence (Q99816 whole entry, looked up): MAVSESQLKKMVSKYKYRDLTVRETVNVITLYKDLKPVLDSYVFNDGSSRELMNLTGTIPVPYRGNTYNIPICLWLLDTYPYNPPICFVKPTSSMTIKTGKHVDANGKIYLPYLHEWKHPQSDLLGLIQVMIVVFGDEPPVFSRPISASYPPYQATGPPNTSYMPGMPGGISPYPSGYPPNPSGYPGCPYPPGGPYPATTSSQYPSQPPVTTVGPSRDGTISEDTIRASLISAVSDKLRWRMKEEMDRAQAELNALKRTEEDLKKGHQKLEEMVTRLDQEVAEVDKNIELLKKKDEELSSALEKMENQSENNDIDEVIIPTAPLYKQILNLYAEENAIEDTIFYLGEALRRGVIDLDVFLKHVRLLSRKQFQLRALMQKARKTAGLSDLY
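Tsg101 binding domain (10 uM final) was mixed with compound and a FITC-labeled PTAP peptide (50 nM final) in HEPES pH 7.5 buffer with NaCl, Tween 20, EDTA and TCEP; fluorescence polarization was read after 20 min at r.t.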
Epigenetic reg = Quantitative High-Throughput Screen for Regulators of Epigenetic Control; murine LDR cells, GFP reporter derepression, 30 h; Potency, µM (titrated, usually from 53.9 µM), for inactives: top-dose GFP activation, usual class: activators; actives 0.2% (n = 280,000); note: % of control where 0% means no effect; nearly all actives have a fitted effect of over 60% in size
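In this reporter-derepression format, murine cells bearing a silenced integrated CMV-GFP locus incubate with test compound (30 h, 37 C), then are washed and imaged; fluorescent objects of 20–120 um count as induced cells.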
Anesthetic bind = qHTS Assay for Identification of Novel General Anesthetics. Ferritin light chain (Equus caballus), P02791. apoferritin/1-aminoanthracene competitive binding, fluorescence. Potency, µM (series often up to 77.5 µM), for the others: at the top dose activity change, negative = displacement, actives largely listed as inhibitors. actives 0.074% (n = 350,000). AID 485281, 2010; note: % is set by controls: 0 for no effect and ±100 for the full control effect; nearly all actives have a fitted effect of over 20% in size
Target sequence (P02791 2-175 limits assumed): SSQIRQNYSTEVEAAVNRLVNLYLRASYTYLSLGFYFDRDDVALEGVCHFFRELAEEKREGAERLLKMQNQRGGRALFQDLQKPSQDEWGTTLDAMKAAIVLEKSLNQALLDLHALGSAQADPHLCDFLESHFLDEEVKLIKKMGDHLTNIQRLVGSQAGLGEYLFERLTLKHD
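Apoferritin-based anesthetic binding model; compound displacement of fluorescent 1-AMA measured as endpoint fluorescence after 10 minutes at room temperature, scaled to free-ligand and complex controls.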
* marks the source's active call; other numbers are inactive results; [ ] = another dose, or the depositor's remark. The sample as a whole holds a higher share of hits than the screen did. Unless noted, calls come from the whole dose curve; as a rule, active = well fitted curve in the direction sought with a large enough effect; inconclusive = small, poorly fitted or top-dose-only effect, or another doubt; inactive = no such curve, though single readings can be large; an effect the other way counts as inactive or inconclusive. Potency is the fitted concentration of half-maximal effect.

Screening [Cl-].[Cl-].[Hg+2] returned HTT cytoprotect -75% and HttQ103 aggreg 4µM*.
Screening Cc1cc(C)cc(NC(=O)Cn2c(=O)oc3cc(S(=O)(=O)N4CC(C)CC(C)C4)ccc32)c1 (configuration not stated) returned PINK1 expr mod 4%, HTT cytoprotect -70%, HttQ103 aggreg inconclusive, PTAP TSG101 blk -4%, Epigenetic reg 0% and Anesthetic bind inconclusive.
O=C1C=C2C=C[C@@H]3CC2(O1)[C@H]1CCCCN31 was read as PINK1 expr mod 11% and PTAP TSG101 blk 1%.
For [CH3][Hg][Cl] the results were HTT cytoprotect -93%.
`c1ccc2cc(C3N4CCCN34)ccc2c1` (configuration not stated) gave PINK1 expr mod 1%, HTT cytoprotect 4µM*, HttQ103 aggreg 9%, PTAP TSG101 blk -2%, Epigenetic reg 7% and Anesthetic bind -5%.
c1cc(CCN2CCCCC2)ccn1 was read as HTT cytoprotect 8%[10 µM].
`N[C@H](Cn1oc(=O)[nH]c1=O)C(=O)O` gave HTT cytoprotect -9%[1.9 µM].
O=C1C=C2C=CC3C[C@@]2(O1)C1CCCCN31 (some centres not stated) was read as HTT cytoprotect 1.6µM*, Epigenetic reg 3% and Anesthetic bind -2%.
NS(=O)(=O)C[C-]1C=C[CH]([Sb-]([Cl])([Cl])([Cl])([Cl])[Cl])C=C1.c1ccncc1 (configuration not stated) was read as HTT cytoprotect -3%[10 µM].
`C[C@@H]1O[C@H](O[C@H]2C[C@@H](O)[C@]3(CO)[C@H]4[C@H](O)C[C@]5(C)[C@@H](C6=CC(=O)OC6)CC[C@@]5(O)[C@H]4CC[C@]3(O)C2)[C@@H](O)[C@H](O)[C@H]1O` gave HTT cytoprotect 1%.
`O=C1C=C2C=C[C@H]3C[C@@]2(O1)[C@H]1CCCCN31` gave HTT cytoprotect 6.3µM*, Epigenetic reg -1%[16.9 µM] and Anesthetic bind -17%[29.3 µM].
`CNc1cc(Cl)c2nonc2c1[N+](=O)[O-]` gave PINK1 expr mod 1%, HTT cytoprotect -147%, HttQ103 aggreg 6.3µM*, PTAP TSG101 blk -7%, Epigenetic reg -5% and Anesthetic bind -9%.
Screening C=CCn1c(O)c(C(CC)=NCc2ccc3c(c2)OCO3)c(=O)[nH]c1=O returned PINK1 expr mod 3%, HTT cytoprotect -5%[10 µM], HttQ103 aggreg 6%[9.22 µM], PTAP TSG101 blk -1%, Epigenetic reg 0% and Anesthetic bind -2%.
`CCc1cccc(NC(=O)Cn2c(=O)oc3cc(S(=O)(=O)N4CCOCC4)ccc32)c1` gave PINK1 expr mod -1%, HTT cytoprotect -107%, HttQ103 aggreg 2.2µM*, PTAP TSG101 blk 0%, Epigenetic reg -1% and Anesthetic bind inconclusive.
For Nc1ccc(Br)cc1C(=O)c1ccccc1 the results were PINK1 expr mod 3%, HTT cytoprotect -24%, HttQ103 aggreg -3%, PTAP TSG101 blk -3%, Epigenetic reg 0% and Anesthetic bind inconclusive.
`O=C(O)/C=C\c1ccc[c]([Sb](=[O])([OH])[OH])c1` gave HTT cytoprotect 2%[10 µM].
`C[C@@]12CC[C@H](O)C[C@@H]1CC[C@H]1[C@H]2C[C@@H](O)[C@]2(C)[C@@H](C3=CC(=O)OC3)CC[C@@]12O` gave HTT cytoprotect -26%.
`COc1ccc2c(c1O)-c1cccc3c1[C@H](C2)N(C)CC3` gave HTT cytoprotect 0%[1.9 µM].
`C[C@@H]1O[C@@H](O[C@H]2C[C@@H](O)[C@]3(CO)[C@@H]4[C@@H](O)C[C@]5(C)[C@H]([C@@H]6COC(=O)C6)CC[C@@]5(O)[C@H]4CC[C@@]3(O)C2)[C@H](O)[C@H](O)[C@@H]1O` gave HTT cytoprotect 7%[1.9 µM].
CCn1nc(-c2ccccc2)nc2c(=O)n(C)c(=O)nc1-2 was read as PINK1 expr mod -2%, HTT cytoprotect -42%[10 µM], HttQ103 aggreg 8.9µM*, PTAP TSG101 blk inconclusive, Epigenetic reg inconclusive and Anesthetic bind -1%.
Cn1nc(-c2ccccc2)nc2c(=O)n(C)c(=O)nc1-2 was read as PINK1 expr mod 0%.
`CCN1/C(=C/C=C/C2=[N+](CC)c3ccccc3C2(C)C)C(C)(C)c2ccccc21` gave PINK1 expr mod -2%.
Screening Cc1nn(-c2ccccc2)c2c1C(c1ccc(F)cc1F)C(C#N)=C(N)O2 (configuration not stated) returned PINK1 expr mod 11µM*, HTT cytoprotect 0%, HttQ103 aggreg 5%, PTAP TSG101 blk -10%, Epigenetic reg 1% and Anesthetic bind -12%.
For CN1/C(=C\C=C\C2=[N+](C)c3ccc4ccccc4c3C2(C)C)C(C)(C)c2ccccc21 the results were HTT cytoprotect -114%, HttQ103 aggreg 2.8µM*, Epigenetic reg 0% and Anesthetic bind inconclusive.
Screening Nc1ccccc1C(=O)OCC(=O)c1ccc2c(c1)OCCO2 returned PINK1 expr mod 1%, HTT cytoprotect -108%, HttQ103 aggreg 13%, PTAP TSG101 blk -7%, Epigenetic reg -2% and Anesthetic bind inconclusive.
O=C(CNC(=O)c1ccc(Cl)cc1)OCC(=O)c1ccc2c(c1)OCCO2 was read as PINK1 expr mod 0%, HTT cytoprotect 3%, HttQ103 aggreg -1%, PTAP TSG101 blk -2%, Epigenetic reg 1% and Anesthetic bind 10µM*.
Cc1ccc(N)c(C(=O)c2ccc(Br)cc2)c1 was read as PINK1 expr mod 3%, HTT cytoprotect -25%, HttQ103 aggreg 7.1µM*, PTAP TSG101 blk -2%, Epigenetic reg 11% and Anesthetic bind inconclusive.
Screening C=C[C@@H]1CN2CC[C@H]1C[C@H]2[C@@H](O)c1ccnc2ccccc12 returned HTT cytoprotect 24%.
`C[C@H](CC(C#N)(c1ccccc1)c1ccccc1)N1CCCCC1` gave HTT cytoprotect 2%[10 µM].
`NNc1c(C(N)=O)c2c(N)ncnc2n1[C@@H]1O[C@H](CO)[C@@H](O)[C@@H]1O` gave HTT cytoprotect -95%[10 µM].
